For 12 molecules, Potency results are on record in PubChem BioAssay (NCATS).

Experiment in all cases: qHTS profiling for inhibitors of Plasmodium falciparum proliferation (AID 504749); also: nearly all actives have a fitted effect of over 60% in size
Holding throughout (details): P. falciparum in erythrocytes, SYBR Green DNA, 72 h; series mostly up to 28.7 µM

One test has as its system CP329. In short, it runs like this:
(§1)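 P. falciparum-infected erythrocytes (0.3% parasitemia, 2.5% hematocrit) incubated with compound 72 h at 37 C, 5% CO2. Parasite DNA detected by SYBR Green after lysis, overnight at room temperature; normalised to 0.29 uM artemisinin and DMSO.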

Another test concerns CP335. In short, it runs like this:
as §1

The subject of another test is DFO2036. In short, it runs like this:
as §1

For another test, the system named is DIV14. The gist of the method:
as §1

The next test relates to DIV17. In short, it runs like this: as §1
For another test, the system named is DIV30. The gist of the method:
as §1

Another test has as its system Dd2. In short, it runs like this: as §1
The next test relates to ECU. In short, it runs like this: as §1
For another test, the system named is FAB9. In short, it runs like this:
as §1

In a further test the test system is GB4. In short, it runs like this:
as §1

The subject of another test is HB3. The gist of the method:
as §1

The next test relates to ICS. In short, it runs like this:
as §1

Another test deals with JCK. In short, it runs like this: as §1
The next test has as its system N140. The gist of the method:
as §1

The next test relates to P93_24. In short, it runs like this:
as §1

The test system of the next test is P94_40. In short, it runs like this:
as §1

In a further test the test system is PAD. The gist of the method:
as §1

The test system of a further test is PC15. In short, it runs like this: as §1
In a further test the test system is PC26. In short, it runs like this:
as §1

The subject of another test is PC49. In short, it runs like this:
as §1

Inconclusive results are not listed. Active and inactive are the calls of the source. Calls follow the shape of the dose curve; as a rule, active = well fitted inhibition curve with a large enough effect; inconclusive = small, poorly fitted or top-dose-only effect; inactive = flat fitted curve, though single readings scatter.
Potency is read from the fitted curve at half-maximal effect.

In the case of `CCCCCCCCCCCC[N+](C)(C)CCOc1ccccc1`, the Potency in the test with CP329 was 13.5 µM (active); in the test with CP335, 6.01 µM (active); in the test with DFO2036 it was 5.01 µM (active); in the test with DIV14 it was 5.36 µM (active); with DIV17, 8.49 µM (active); in the test on DIV30, 13.5 µM (active). The Potency was 3.55 µM (active) in the test with Dd2; 5.01 µM (active) with ECU; 7.94 µM (active) in the test with FAB9; 5.36 µM (active) with GB4; 6.31 µM (active) in the test on HB3; 2.24 µM (active) in the test with ICS. Moreover, the Potency was 12.6 µM (active) in the test with JCK; 7.94 µM (active) in the test with N140; 4.47 µM (active) in the test with P93_24; 4.47 µM (active) with P94_40; 7.94 µM (active) in the test on PAD; 10 µM (active) in the test on PC15. Also, the Potency in the test with PC26 is 13.5 µM (active); in the test on PC49, 8.91 µM (active).
`CCC(=O)O[C@H]1CC[C@H]2[C@@H]3CCC4=CC(=O)CC[C@]4(C)[C@H]3CC[C@]12C`: the Potency result in the test with CP329, in the test on CP335, in the test with DFO2036, with DIV14, in the test on DIV17 and in the test with DIV30 was “inactive” in each case. For the same molecule, the Potency entry with Dd2, in the test with ECU, in the test on FAB9, in the test with GB4, with HB3 and in the test with ICS was “inactive” in each case. Further, the Potency entry with JCK, with N140, in the test on P93_24, in the test with P94_40, in the test with PAD and with PC15 was “inactive” each time. The Potency entry in the test with PC26 and in the test with PC49 was “inactive” throughout.
On to `Cc1ccc(N=CN(C)C=Nc2ccc(C)cc2C)c(C)c1`, for which the Potency result with CP329, with CP335, in the test on DFO2036, with DIV14, with DIV17 and with DIV30 was “inactive” each time. The Potency result in the test with Dd2, in the test on ECU, in the test on FAB9, in the test on GB4, in the test on HB3 and with ICS was “inactive” each time. For the same molecule, the Potency entry with JCK, in the test on N140, in the test with P93_24, in the test on P94_40, with PAD and with PC15 was “inactive” in each case. For the same molecule, the Potency result in the test with PC26 and in the test with PC49 was “inactive” throughout.
Take `CC(C)NCC(O)c1ccc(N)c(C#N)c1` (centres undefined): the Potency entry in the test with CP329, in the test with CP335, with DFO2036, with DIV14, with DIV17 and in the test with DIV30 was “inactive” throughout. Besides, the Potency result in the test with Dd2, with ECU, with FAB9, in the test with GB4, in the test on HB3 and in the test on ICS was “inactive” each time. Also, the Potency result in the test with JCK, with N140, with P93_24, with P94_40, with PAD and with PC15 was “inactive” in each case. In addition, the Potency result in the test with PC49 is “inactive”.
Take `c1ccc2nc(N3CCNCC3)ccc2c1`: the Potency result in the test on CP329, in the test with CP335, in the test with DFO2036, in the test with DIV14, with DIV17 and with DIV30 was “inactive” throughout. The Potency entry with Dd2, with ECU, with FAB9, in the test on GB4, in the test on HB3 and in the test on ICS was “inactive” throughout. The Potency entry with JCK, in the test on N140, in the test on P93_24, in the test on P94_40, in the test on PAD and in the test with PC15 was “inactive” each time. Besides, the Potency result with PC26 and with PC49 was “inactive” throughout.
As for `CC(C)C(Br)C(=O)NC(N)=O` (centres undefined), the Potency result in the test on CP329, in the test with CP335, with DFO2036, in the test with DIV14, with DIV17 and in the test with DIV30 was “inactive” each time. Besides, the Potency result with Dd2, in the test with ECU, in the test with FAB9, in the test with GB4, in the test on HB3 and in the test on ICS was “inactive” throughout. The Potency result with JCK, with N140, with P93_24, in the test with P94_40, in the test on PAD and with PC15 was “inactive” throughout. For the same molecule, the Potency result in the test with PC26 and in the test with PC49 was “inactive” throughout.
Regarding `CCCCCCCCC(=O)NCc1ccc(O)c(OC)c1`, the Potency result with CP329, with CP335, with DFO2036, in the test with DIV14, in the test with DIV17 and in the test on DIV30 was “inactive” throughout. In addition, the Potency result in the test on Dd2, in the test on ECU, with FAB9, with GB4, with HB3 and in the test on ICS was “inactive” each time. The Potency entry in the test with JCK, with N140, in the test on P93_24, in the test with P94_40, in the test on PAD and with PC15 was “inactive” throughout. For the same molecule, the Potency entry in the test on PC26 and in the test on PC49 was “inactive” each time.
In the case of `CCN(Cc1ccc(Cl)nc1)/C(=C/[N+](=O)[O-])NC`, the Potency entry with CP329, in the test on CP335, in the test on DFO2036, with DIV14, with DIV17 and in the test with DIV30 was “inactive” throughout. Moreover, the Potency entry with Dd2, in the test on ECU, in the test on FAB9, with GB4, with HB3 and in the test on ICS was “inactive” throughout. In addition, the Potency result with JCK, in the test on N140, in the test on P93_24, in the test on P94_40, in the test with PAD and in the test on PC15 was “inactive” each time. Also, the Potency entry in the test on PC26 and in the test on PC49 was “inactive” throughout.
For the molecule `CCOC(=O)NC(O)C(Cl)(Cl)Cl` (centres undefined), the Potency entry with CP329, with CP335, in the test with DFO2036, in the test on DIV14, with DIV17 and in the test with DIV30 was “inactive” each time. Moreover, the Potency entry in the test on Dd2, in the test with ECU, with FAB9, in the test on GB4, in the test on HB3 and with ICS was “inactive” throughout. Further, the Potency result with JCK, in the test with N140, with P93_24, in the test on P94_40, with PAD and in the test on PC15 was “inactive” in each case. The Potency entry with PC26 and in the test on PC49 was “inactive” in each case.
Regarding `CN(C)C(=S)SSC(=S)N(C)C`, the Potency is 3.79 µM (active) in the test on CP329; 1.51 µM (active) in the test with CP335; 2.82 µM (active) in the test with DFO2036; 1.9 µM (active) in the test on DIV14; 1.51 µM (active) in the test on DIV17; 1.69 µM (active) in the test with DIV30. In addition, the Potency with Dd2 was 1 µM (active); in the test with ECU, 6.31 µM (active); with FAB9, 6.31 µM (active); in the test with GB4, 2.13 µM (active); in the test with HB3 it was 1.26 µM (active); in the test with ICS it was 0.891 µM (active). Besides, the Potency is 8.91 µM (active) in the test with JCK; 1.78 µM (active) with N140; 2.51 µM (active) in the test with P93_24; 2 µM (active) in the test with P94_40; 2 µM (active) in the test on PAD; 3.16 µM (active) in the test on PC15. Besides, the Potency in the test on PC26 is 3.79 µM (active); with PC49 it was 11.2 µM (active).
`O=c1n(Cl)c(=O)n(Cl)c(=O)n1Cl`: the Potency result in the test with CP329, in the test with CP335, in the test on DFO2036, with DIV14, in the test on DIV17 and in the test on DIV30 was “inactive” throughout. Further, the Potency result with Dd2, in the test on ECU, with FAB9, with GB4, in the test with HB3 and in the test on ICS was “inactive” each time. Further, the Potency result with JCK, in the test with N140, in the test on P93_24, in the test with P94_40, in the test with PAD and in the test on PC15 was “inactive” in each case. Also, the Potency result with PC26 and with PC49 was “inactive” throughout.
In the case of `OC(O)C(Cl)(Cl)Cl`, the Potency result with CP329, in the test with CP335, in the test with DFO2036, with DIV14, in the test with DIV17 and in the test with DIV30 was “inactive” throughout. The Potency entry in the test on Dd2, in the test with ECU, in the test on FAB9, in the test on GB4, with HB3 and with ICS was “inactive” each time. Also, the Potency entry in the test on JCK, with N140, in the test with P93_24, in the test with P94_40, in the test on PAD and in the test with PC15 was “inactive” each time. Besides, the Potency entry in the test with PC26 and in the test with PC49 was “inactive” each time.
